From PubChem BioAssay (Tox21)
Inconclusive results are not listed. Active and inactive are the calls of the source. Unless noted, calls come from the whole dose curve; as a rule, active = well fitted curve in the direction sought with a large enough effect in the repeat runs; inconclusive = weak or mixed curves; inactive = no such curve, though single readings can be large; an effect the other way counts as inactive or inconclusive.

Experiments:
[1] = A CellTox Green Cytotoxicity Assay to monitor cytotoxicity in HepG2 cells - 8 hour (AID 1224890); note: nearly all actives have a fitted effect of over 45% in size
How it was run: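 HepG2 cells, 600/well, preincubated 5 h with CellTox Green dye, then exposed to Tox21 compounds in DMSO at 37 C for up to 40 h. Dead-cell DNA fluorescence read at the indicated time point.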

[2] = qHTS assay to identify small molecule antagonists of the androgen receptor (AR) signaling pathway using the MDA cell line in the presence of 0.5 nM R1881 - cell viability counter screen (AID 1259242); note: nearly all actives have a fitted effect of over 45% in size
How it was run: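 MDA-kb2 cells (MMTV-luciferase, AR/GR responsive) were treated with compounds plus 0.5 nM R1881 (final) for 16 hr at 37C, 0% CO2. Viability was then read in the same wells as live-cell protease fluorescence (CellTiter-Fluor, 30 min).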

[3] = biological target: Estrogen receptor (Homo sapiens) (UniProt P03372); assay: qHTS assay to identify small molecule antagonists of the estrogen receptor alpha (ER-alpha) signaling pathway using the BG1 cell line in the presence of 0.1 nM 17-beta-estradiol (AID 1259244); note: nearly all actives have a fitted effect of over 50% in size
Chain of Estrogen receptor (Homo sapiens) (P03372 whole entry, looked up): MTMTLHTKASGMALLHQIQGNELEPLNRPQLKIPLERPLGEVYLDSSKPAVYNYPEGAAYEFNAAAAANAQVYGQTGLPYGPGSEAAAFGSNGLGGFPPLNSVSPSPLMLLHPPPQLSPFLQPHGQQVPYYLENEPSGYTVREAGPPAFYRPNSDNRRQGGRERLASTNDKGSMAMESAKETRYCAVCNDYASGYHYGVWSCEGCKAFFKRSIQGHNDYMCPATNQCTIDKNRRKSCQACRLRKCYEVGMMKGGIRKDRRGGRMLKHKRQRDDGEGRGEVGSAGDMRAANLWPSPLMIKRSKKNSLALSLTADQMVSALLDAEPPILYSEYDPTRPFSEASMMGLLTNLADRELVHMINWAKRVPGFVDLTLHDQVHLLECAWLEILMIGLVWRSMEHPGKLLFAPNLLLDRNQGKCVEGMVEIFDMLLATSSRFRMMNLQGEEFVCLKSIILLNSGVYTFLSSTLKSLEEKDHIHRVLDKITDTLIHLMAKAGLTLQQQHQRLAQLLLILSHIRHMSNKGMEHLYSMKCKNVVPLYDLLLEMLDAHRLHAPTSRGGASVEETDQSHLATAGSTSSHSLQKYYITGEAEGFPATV
How it was run: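 VM7Luc4E2 cells (endogenous full-length ER-alpha, 4×ERE-luciferase), kept 5 days in phenol red-free, charcoal-stripped FBS medium; 4,000 cells/well. Compounds added with 0.1 nM (final) 17beta-estradiol, 22 hr at 37C; luminescence read with ONE-Glo after 30 min.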

[4] = qHTS assay to identify small molecule HDAC inhibitors (AID 1259364); note: top concentration of the series differs between compounds; nearly all actives have a fitted effect of over 45% in size
How it was run: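 Wild-type HCT-116 cells, plated overnight at 37 C, exposed to compounds 2 hr at 37 C; luminogenic HDAC-Glo substrate then added 30 min at room temperature. Luminescence reports relative endogenous class I/II HDAC activity.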

[5] = qHTS assay to identify small molecule HDAC inhibitors - cell viability counter screen (AID 1259365); note: series mostly up to about 92 µM; nearly all actives have a fitted effect of over 50% in size
How it was run: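 Luminescence from CellTiter-Glo, developed 30min at room temperature, reports viability of wild-type HCT-116 cells treated 2hr with compounds at 37 C and 5% CO2 after overnight plating.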

[6] = qHTS assay to identify small molecule agonists of the sonic hedgehog signaling (Shh) pathway - cell viability counter screen (AID 1259366); note: nearly all actives have a fitted effect of over 50% in size
How it was run: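 Cytotoxicity counter screen run in the same wells as the Shh reporter assay. NIH/3T3 cells carrying a Gli1 response element–driven luciferase were treated with DMSO-dissolved compounds for 24hr, and live-cell protease activity was measured with CellTiter-Fluor.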

[7] = qHTS assay to identify small molecule antagonists of the sonic hedgehog signaling (Shh) pathway - cell viability counter screen (AID 1259367); note: nearly all actives have a fitted effect of over 55% in size
How it was run: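 Cells: 3T3 Gli1-Luc, 2,000/well, 4 hr pre-incubation. Compounds in DMSO, then conditioned medium. Incubation 24 hr, 37C, 5% CO2. CellTiter-Fluor at 23 hr, 1 hr, fluorescence.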

[8] = qHTS assay to identify small molecule agonists of the sonic hedgehog signaling (Shh) pathway (AID 1259368; calls by dose curve;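 note: NIH/3T3-derived 3T3Gli1-Luc cells carrying a stable Gli1-driven firefly luciferase reporter; series mostly up to about 92 µM; nearly all actives have a fitted effect of over 15% in size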)
How it was run: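 NIH/3T3-derived 3T3Gli1-Luc cells with stably integrated Gli1-driven firefly luciferase, 2,000 cells/well, compounds added after 4 hr. Incubated 24 hr at 37C, 5% CO2; luminescence read after 30 min with luciferase reagent at room temperature.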

[9] = qHTS assay to identify small molecule agonists of the androgen receptor (AR) signaling pathway in the presence of an antagonist - cell viability counter screen (AID 1259379);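 note: MDA-kb2 human breast cancer cells carrying an MMTV luciferase reporter; series mostly up to about 92 µM; nearly all actives have a fitted effect of over 25% in size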
How it was run: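 MDA-kb2 cells (MMTV-luciferase, AR/GR), 3,000/well, 5 h attachment, then 3.0 µM nilutamide (final) and compounds at 15 concentrations. Viability by CellTiter-Fluor fluorescence after 16 h at 37 °C, 0% CO2, in the reporter wells.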

[10] = qHTS assay to identify small molecule agonists of the estrogen receptor beta (ER-beta) signaling pathway - cell viability counter screen (AID 1259380); note: nearly all actives have a fitted effect of over 30% in size
How it was run: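 ER-beta-UAS-bla HEK293T cells in medium with 2% charcoal-stripped FBS, pre-incubated 6 hr, then treated 16 hr at 37C. Cytotoxicity read in the same wells by CellTiter-Glo luminescence after 30 min at room temperature.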

[11] = qHTS assay to identify small molecule antagonists of the estrogen receptor beta (ER-beta) signaling pathway - cell viability counter screen (AID 1259382);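 note: HEK293T cells carrying ER-beta-UAS-bla reporter stimulated with estradiol; series mostly up to about 92 µM; nearly all actives have a fitted effect of over 55% in size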
How it was run: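 ER-beta-UAS-bla HEK293T cells in 2% charcoal-stripped FBS medium, treated with compound plus 1 nM 17-beta-estradiol for 16 h at 37C. Viability read by CellTiter-Glo luminescence after 30 min at room temperature in the same wells.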

[12] = qHTS assay to identify small molecule agonists or antagonists of the thyroid stimulating hormone receptor (TSHR) signaling pathway - wild type cell line counter screen (AID 1259384; calls by dose curve)
How it was run: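 Counter screen in untransfected Hek293: compounds (15-point titration, triplicate) plus phosphodiesterase inhibitor Ro20-1724 added after 18 h plating; 30 min RT. Intracellular cAMP via competitive d2/cryptate immunoassay, 1 h incubation.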

[13] = biological target: Estrogen receptor beta (Homo sapiens) (UniProt Q92731); assay: qHTS assay to identify small molecule agonists of the estrogen receptor beta (ER-beta) signaling pathway (AID 1259377; active = well fitted activation curve with a large enough effect in the signal ratio in the repeat runs, not every such curve was filed as active; the % refers to the signal ratio)
Chain of Estrogen receptor beta (Homo sapiens) (Q92731 whole entry, looked up): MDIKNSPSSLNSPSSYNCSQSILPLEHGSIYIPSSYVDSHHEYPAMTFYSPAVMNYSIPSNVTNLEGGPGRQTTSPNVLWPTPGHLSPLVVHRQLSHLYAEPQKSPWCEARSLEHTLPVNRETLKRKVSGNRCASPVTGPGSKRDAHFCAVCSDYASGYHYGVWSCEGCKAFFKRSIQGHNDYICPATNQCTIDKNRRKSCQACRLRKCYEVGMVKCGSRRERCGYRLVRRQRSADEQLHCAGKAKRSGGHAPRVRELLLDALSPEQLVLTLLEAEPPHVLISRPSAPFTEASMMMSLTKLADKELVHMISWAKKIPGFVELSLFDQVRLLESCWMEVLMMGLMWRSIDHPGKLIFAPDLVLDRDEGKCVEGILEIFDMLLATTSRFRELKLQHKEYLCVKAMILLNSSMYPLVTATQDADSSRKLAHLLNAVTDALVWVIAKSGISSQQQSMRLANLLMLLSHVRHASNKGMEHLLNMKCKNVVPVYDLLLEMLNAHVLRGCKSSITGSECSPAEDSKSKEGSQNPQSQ
How it was run: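 HEK293T ER-beta-UAS-bla; 2% charcoal-stripped FBS; cells pre-incubated 6 hr, compound 16 hr, 37C/5% CO2; LiveBLAzer B/G FRET substrate 2 h RT; fluorescence intensity read.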

[14] = biological target: Estrogen receptor beta (Homo sapiens) (UniProt Q92731); assay: qHTS assay to identify small molecule antagonists of the estrogen receptor beta (ER-beta) signaling pathway (AID 1259378; active = well fitted inhibition curve with a large enough effect in the signal ratio in the repeat runs, not every such curve was filed as active; the % refers to the signal ratio)
How it was run: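 Antagonist mode: compounds added to beta-lactamase reporter HEK293T ER-beta-UAS cells stimulated with E2 (1nM final), 16 hr at 37C. LiveBLAzer B/G FRET substrate, 2 hours room temperature, fluorescence read-out.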

[15] = qHTS assay to identify small molecule antagonists of the estrogen receptor alpha (ER-alpha) signaling pathway using the BG1 cell line in the presence of 0.1 nM 17-beta-estradiol - cell viability counter screen (AID 1259241); note: nearly all actives have a fitted effect of over 40% in size
How it was run: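 VM7Luc4E2, 4,000 cells/well, phenol red-free medium + 10% charcoal-stripped FBS; 24 hr plating; cpd + 0.1 nM E2 final, 22 hr 37C/5% CO2; CellTiter-Fluor 30 min, fluorescence.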

[16] = qHTS assay to identify small molecule phospholipidosis (PLD) inducers (AID 1259344; active = well fitted curve in the direction sought with a large enough effect; an effect the other way counts as inactive or inconclusive)
How it was run: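 Phospholipidosis is scored by imaging LipidTOX-stained pits in HepG2 cells exposed to compound for 24 h at 37 C; pit counts and integrated intensities per well and per cell serve as outputs.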

[17] = qHTS assay to identify small molecule antagonists of the sonic hedgehog signaling (Shh) pathway (AID 1259369; calls by dose curve; note: nearly all actives have a fitted effect of over 45% in size)
How it was run: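 NIH/3T3-derived Gli1-Luc reporter cells plated 4 h, dosed with compound, then stimulated with conditioned medium for 24 h at 37 C. Firefly luciferase luminescence read after 30 min with detection reagent at room temperature.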

[18] = biological target: Estrogen receptor (Homo sapiens) (UniProt P03372); assay: qHTS assay to identify small molecule agonists of the estrogen receptor alpha (ER-alpha) signaling pathway in the presence of an antagonist (AID 1259383; calls by dose curve; note: top concentration of the series differs between compounds; nearly all actives have a fitted effect of over 15% in size)
How it was run: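 VM7Luc4E2 cells express endogenous full-length ER-alpha with an ERE-luciferase reporter and were hormone-deprived for 5 days. Compounds at 15 concentrations were added with 10.0nM ICI-182,780 for 22hr at 37C. Luminescence was read with ONE-Glo.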

[19] = biological target: Androgen receptor (Homo sapiens) (UniProt P10275); assay: qHTS assay to identify small molecule antagonists of the androgen receptor (AR) signaling pathway using the MDA cell line in the presence of 0.5 nM R1881 (AID 1259243); note: nearly all actives have a fitted effect of over 50% in size
Chain of Androgen receptor (Homo sapiens) (P10275 whole entry, looked up): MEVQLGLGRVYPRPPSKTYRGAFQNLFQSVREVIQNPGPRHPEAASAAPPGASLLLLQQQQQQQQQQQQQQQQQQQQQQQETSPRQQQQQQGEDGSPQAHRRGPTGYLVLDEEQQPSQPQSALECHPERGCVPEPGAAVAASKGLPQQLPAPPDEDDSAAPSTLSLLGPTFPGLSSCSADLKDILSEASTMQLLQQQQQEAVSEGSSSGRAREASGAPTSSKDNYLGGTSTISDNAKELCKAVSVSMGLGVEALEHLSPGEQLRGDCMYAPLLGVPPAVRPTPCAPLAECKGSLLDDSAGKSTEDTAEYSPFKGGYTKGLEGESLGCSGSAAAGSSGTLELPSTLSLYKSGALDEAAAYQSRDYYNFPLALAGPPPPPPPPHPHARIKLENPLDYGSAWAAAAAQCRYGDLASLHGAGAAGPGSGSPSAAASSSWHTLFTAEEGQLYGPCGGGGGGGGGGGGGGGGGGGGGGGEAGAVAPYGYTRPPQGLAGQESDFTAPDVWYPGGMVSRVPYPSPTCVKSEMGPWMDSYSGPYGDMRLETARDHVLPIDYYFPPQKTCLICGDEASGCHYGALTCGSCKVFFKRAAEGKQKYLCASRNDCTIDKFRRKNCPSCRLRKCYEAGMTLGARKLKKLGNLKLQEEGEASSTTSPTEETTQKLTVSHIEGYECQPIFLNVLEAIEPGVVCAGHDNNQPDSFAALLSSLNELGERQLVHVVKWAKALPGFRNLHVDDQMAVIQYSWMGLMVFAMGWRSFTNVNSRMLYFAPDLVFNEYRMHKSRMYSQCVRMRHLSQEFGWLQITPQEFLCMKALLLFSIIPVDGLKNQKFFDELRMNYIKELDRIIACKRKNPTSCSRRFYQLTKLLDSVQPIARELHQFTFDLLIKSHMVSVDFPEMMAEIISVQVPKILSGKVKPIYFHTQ
How it was run: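 MDA-kb2 cells (MMTV-luciferase, responsive to AR and GR) at 3,000/well, rested 5 h at 37C, 0% CO2, then given compounds plus 0.5 nM R1881 (final) for 16 hr. Luciferase read with ONE-Glo after 30 min at room temperature.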

[20] = biological target: Androgen receptor (Homo sapiens) (UniProt P10275); assay: qHTS assay to identify small molecule agonists of the androgen receptor (AR) signaling pathway in the presence of an antagonist (AID 1259381; calls by dose curve; note: nearly all actives have a fitted effect of over 15% in size)
How it was run: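 MDA-kb2 cells carrying MMTV-luciferase (AR/GR responsive), 3,000 cells/well, co-treated with 3.0 uM nilutamide final. Compounds at 15 concentrations, 16 hr at 37C without CO2. Luciferase luminescence read after 30 min with ONE-Glo.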

Measured: Potency

COC(=O)CCCCCCCCC(=O)OC
not listed: [13] | [14] | [15] | [16] | [17] | [18] | [19] | [20]
inactive: all other assays above

N#CCN(CC#N)CCN(CC#N)CC#N
not listed: [3] | [6] | [15] | [16] | [17] | [18] | [19] | [20]
inactive: all other assays above

NC(=O)c1ncn([C@@H]2O[C@H](CO)[C@@H](O)[C@H]2O)c1N
not listed: [1] | [13] | [14] | [19] | [20]
inactive: all other assays above

CCCCOCC(C)OCC(C)O (stereo not given)
not listed: [6] | [12] | [15] | [16] | [17] | [18] | [19] | [20]
inactive: all other assays above

CC1(C)SC(C)(C)SC(C)(C)S1
not listed: [1] | [16] | [17]
inactive: all other assays above

NCCN1CCNC1=O
not listed: [6] | [13] | [14] | [15] | [16] | [19] | [20]
inactive: all other assays above

CC(C)c1cccc(C(C)C)c1N
not listed: [12] | [13] | [14] | [15] | [16] | [18] | [19] | [20]
inactive: all other assays above

CCO[Si](CCCN=C=O)(OCC)OCC
not listed: [3] | [13] | [14] | [15] | [16] | [18] | [19] | [20]
inactive: all other assays above

CC(C)(C)N(CCO)CCO
not listed: [15] | [16] | [18] | [19] | [20]
inactive: all other assays above
